Rows were chosen to be rich in hits. Some 1.8% of all compounds tested hit in one or more screens of this group.
p53ts 32C kill: p53ts cell cytotoxicity, permissive temperature; H1299-p53A138V at 32C, ATP luminescence viability, 24 h; Potency, µM (series often up to 46.1 µM), inactives show at the highest dose activity change, negative = cytotoxicity, usual class: cytotoxic; hit rate 0.93% among 130,000;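 note: 0% = DMSO and -100% = full killing by reference compound; nearly all actives have a fitted effect of over 55% in size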
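H1299-p53 A138V cells (temperature-sensitive p53) exposed 24 h to up to 46 uM compound at 32C, where p53 is wild-type in conformation. Viability read as ATP luminescence and normalised to DMSO and 100 uM tamoxifen. AC50 fitted with the Hill equation.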
Imprint erasure: inducers of genomic imprint erasure in mouse ES cells; mouse ES Peg3-LacZ reporter, beta-gal luminescence, 40 h; Potency, µM (series often up to 60.7 µM), inactives show at the highest dose activity change, positive = activation, most hits filed as activators; hit rate 0.02% among 110,000; AID 1948
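Readout: BetaGlo luminescence (5 min, room temp) for LacZ from the normally silent maternal Peg3 allele in female Peg3LacZ-Neo ES cells. Cells 300/well, 40 h, 37C, 5% CO2. Data normalized per plate to negative controls.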
IkB signaling: suppresses IkB signaling in ABC-DLBCL reporter cells | AID 445 | ABC-DLBCL IkBa-CBG/CBR dual luciferase ratio, 4 h; response scale: scaled: untreated 0%, proteasome inhibitor 100% | hit rate 0.04% among 110,000 | Potency, µM (titrated, usually from 57.1 µM), for the others: top-dose IkBa stabilization activation; active = well fitted curve in the direction sought with a large enough effect in the signal ratio, not every such curve was filed as active; inconclusive = small, poorly fitted or top-dose-only effect, or a change in a side signal; the % refers to the signal ratio;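 note: the direction sought is a rising ratio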
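Luminescence ratio of IκBα-fused green versus native red beetle luciferase in OCI-Ly3 cells, 4 h post-doxycycline with compound; red signal alone, scaled from basal (0%) to zero light (-100%), flagged nonspecific or cytotoxic effects.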
p53ts 39C tox: kills p53ts cells at the nonpermissive temperature; Potency, µM (highest dose often 46.1 µM), for inactives: top-dose activity change, negative = cell killing, actives largely listed as cytotoxic; hit rate 1.5% among 130,000; AID 902; H1299-p53A138V viability at 39C, ATP luminescence, 24 h; note: % is set by controls: 0 for no effect and ±100 for the full control effect; nearly all actives have a fitted effect of over 55% in size
Active calls of the source: *; ? = inconclusive; . = not tested or not shown; [ ] = remark or other dose. Unless noted, calls come from the whole dose curve; as a rule, active = well fitted curve in the direction sought with a large enough effect; inconclusive = small, poorly fitted or top-dose-only effect, or another doubt; inactive = no such curve, though single readings can be large; an effect the other way counts as inactive or inconclusive. Potency is the fitted concentration of half-maximal effect.

SMILES	p53ts 32C kill	Imprint erasure	IkB signaling	p53ts 39C tox
O=C(CN1C(=O)C2(SCC(=O)N2c2cccc(Cl)c2)c2ccccc21)NC1CCCCC1 (stereo not drawn)	0%	9%[10.9 µM]	41%	11%
Cc1c(C(=O)NCc2ccccc2)sc2nc3n(c(=O)c12)CCC3	-3%	-12%[10.9 µM]	-1%	?
CC(C)c1cc(C(=O)Nc2ccc3c(c2)OCO3)no1	16µM*	-58%	?	?
CN(C)CCCN1c2ccccc2Sc2ccc3ccccc3c21	-3%[9.22 µM]	-17%[10.9 µM]	1%[11.4 µM]	-1%[9.22 µM]
N#CC(=C1CCCC1)c1nc(-c2ccccc2O)cs1	10µM*	-75%	0%	13µM*
Cc1ccccc1CCNC(=O)c1ccc2c(c1)nc1n2CCCCC1	1.6µM*	-4%[10.9 µM]	?	1µM*
N.N.N.N.N.N.N.N.N.N.N.N.N.N.O.O.[Ru].[Ru].[Ru]	-13%	.	-3%	-4%
CCOc1cc(C(=O)NCc2ccc3c(c2)CCN3C(=O)c2ccc(F)cc2)cc(OCC)c1OCC	20%	-7%[10.9 µM]	-3%	34%
CCCCCCCCCCCCC/C=C\[C@H](O)[C@H](N)CO	.	.	-18%	.
Fc1ccc(-n2ncc3c(N4CCCCCC4)ncnc32)cc1	?	-24%[10.9 µM]	0%	5µM*
O=C(CSc1nc2ccccc2o1)Nc1nc2c(s1)CCCC2	?	-37%	?	13µM*
COc1ccccc1C(=O)Nc1ccc2c(c1)OCO2	?	-63%	2%	?
COc1ccccc1NC(=O)Nc1ccc2c(c1)OCCO2	10µM*	-86%	?	13µM*
CCS(=O)(=O)Nc1ccc(-c2cn3ccsc3n2)cc1	?	7%[10.9 µM]	-1%	?
CCOc1ccc(NC(=O)Nc2cccc(C)n2)cc1	-22%	4%[10.9 µM]	-4%	?
Cc1cccc(CCNC(=O)c2ccc3c(c2)nc2n3CCOC2)c1	?	-3%[10.9 µM]	-1%	13µM*
CCOc1ccc(-c2ccc(CO)o2)cc1N	16µM*	-23%[10.9 µM]	4%	?
CCOc1ccc(-c2cc(C(=O)NCCc3ccc(OC)c(OC)c3)c3c(-c4ccc(F)cc4)[nH]nc3n2)cc1	-24%	-20%[10.9 µM]	-2%	?
CCOc1ccc(NC(=O)CC2C(=O)N(c3ccccc3)C(=O)N2CCc2ccc(OC)cc2)cc1 (stereo not drawn)	-4%	23%[10.9 µM]	3%	-19%
Clc1ccc2c(N3CCC(CCC4CCN(c5ncnc6cc(Cl)ccc56)CC4)CC3)ncnc2c1	4%[9.22 µM]	-11%[10.9 µM]	-1%[11.4 µM]	4%[9.22 µM]
COc1ccc(NC(=O)CCc2c(C)nn(-c3ccc(N4CCCCC4)nn3)c2C)cc1Cl	16µM*	-29%[10.9 µM]	3%	10µM*
CCOc1cccc(NC(=O)C2CC(=O)N(C)C(=Nc3cccc(OC)c3)S2)c1 (stereo not drawn)	?	-17%[10.9 µM]	20%	13µM*
CCOC(=O)c1ccc(N2C(=O)c3n[nH]c(-c4cccs4)c3C2c2ccc(C(C)C)cc2)cc1 (stereo not drawn)	?	-13%[10.9 µM]	?	10µM*
c1ccc2c(c1)Cn1nnnc1-2	6%	14%	2%	-7%
CCc1cccc(NC(=O)Cn2c(=O)n(CC(=O)NCCc3ccccc3)c(=O)c3ccccc32)c1	10µM*	-27%[10.9 µM]	?	6.3µM*
SMILES	p53ts 32C kill	Imprint erasure	IkB signaling	p53ts 39C tox
Cc1nn(C(=O)c2cccs2)c(N)c1-c1ccccc1	13µM*	-8%	1%	?
N=c1cc(C2(O)CCCCC2)n2c(nc3ccccc32)s1	1µM*	-51%	0%	1.3µM*
Cn1nnc(NC(=O)c2ccc(C(C)(C)C)cc2)n1	10µM*	-38%	0%	7.9µM*
COc1ccccc1CNc1nc(-c2ccoc2)nc2ccccc12	16%	-19%	20%[11.4 µM]	11%
Oc1ccc([C@@H]2CNCc3sccc32)cc1O	15%	.	3%	19%
COc1ccc(S(=O)(=O)N(CC(=O)Nc2cc(Cl)ccc2C)Cc2ccccc2)cc1OC	16%	-15%[10.9 µM]	?	3%
CCOC(=O)c1c(-c2ccccc2)oc2ccc(NS(=O)(=O)c3ccc(OC)cc3)cc12	20%	-21%[10.9 µM]	?	-16%
O=C(/C=C/c1cn(CC(O)CN2CCCCCC2)c2ccccc12)c1ccc(Br)cc1 (stereo not drawn)	-4%	10%[10.9 µM]	6%	?
CC(=O)c1cccc(NC(=O)c2cc(-c3ccc4c(c3)OCCO4)on2)c1	1.3µM*	-8%[10.9 µM]	?	2.5µM*
COc1cccc(-c2nnc(SCC(=O)Nc3cc(C)on3)o2)c1	?	-82%	2%	?
COc1ccc(CCN2CCC(CNC(=O)c3cnn(-c4ccccc4)c3C3CCN(C(=O)OC(C)(C)C)CC3)CC2)cc1	-9%	-10%[10.9 µM]	?	13µM*
COc1ccc2c(c1)CCc1c(C(=O)Nc3c(C)nn(Cc4c(Cl)cccc4Cl)c3C)noc1-2	4%	-13%[10.9 µM]	?	4%
Cc1ccc(-c2cn3ccc(C)cc3n2)cc1	0.5µM*	-79%[10.9 µM]	?	0.63µM*
Clc1ccccc1Cc1cn2cc(-c3ccccc3)nc2s1	?	-19%[10.9 µM]	?	3.2µM*
Cc1ccc(C(=O)Nc2ccccc2C(=O)NC(C(=O)O)C(C)C)cc1 (stereo not drawn)	?	.	.	10µM*
O=C(CN1C(=O)C(c2ccc(F)cc2)=NC12CCCCCC2)Nc1ccc(F)c(Cl)c1	20%	-5%[10.9 µM]	?	10µM*
CC(C)[C@@H]1O[C@H](/C=C\c2ccccc2)OCC1(C)C	2%[9.22 µM]	.	-2%[11.4 µM]	11%[9.22 µM]
O=C(Nc1ccccc1F)c1nc(S(=O)(=O)Cc2ccccc2F)ncc1Cl	?	-36%[10.9 µM]	?	4µM*
O=c1c(-c2cccs2)nc2cnc(N3CCNCC3)nc2n1CCc1ccccc1	?	-37%	0%[11.4 µM]	16µM*
Cc1ccn2c(Nc3ccc(C(C)C)cc3)c(-c3cccnc3)nc2c1	-1%	-11%[10.9 µM]	?	25µM*
O=C(NCc1cccc(Cl)c1)c1ccc2c(c1)nc1n2CCOC1	1%	-11%[10.9 µM]	1%	15%
CS(=O)c1nc(-c2ccc(Br)cc2)cc(-c2ccccc2)c1C#N (stereo not drawn)	20µM*	-26%	?	?
Cc1ncsc1C(=O)Nc1nc2c(s1)CC(C)CC2 (stereo not drawn)	?	-88%	?	16µM*
COc1ccc(C(=O)/C=C/c2cn(CC(O)CN3CCCCCC3)c3ccccc23)cc1OC (stereo not drawn)	-16%	-5%[10.9 µM]	?	13µM*
CN(C)c1ccc(NC(=O)CCCc2ccccc2)cc1	-10%	-9%	-4%	-2%
CCc1ccc(-n2c(SCc3ccccc3Cl)nc3[nH]ncc3c2=O)cc1	?	24%[10.9 µM]	?	?
COc1cccc2sc(N3CCN(C(=O)CCS(=O)(=O)c4ccc(F)cc4)CC3)nc12	-1%	-13%[10.9 µM]	?	1%
